The values below come from PubChem BioAssay (Tox21).

Where “and” joins values, the source holds several entries; their conditions need not be identical. Equal entries are not always repeated. Results filed as inconclusive are left out. Some structures have more than one record in an assay (separate samples or runs), and their calls can disagree. Calls of active or inactive are those of the source. Unless noted, the call rests on the fitted dose curve; in most records, active means well fitted curve in the direction sought with a large enough effect in the repeat runs; inconclusive means weak or mixed curves; inactive means no such curve, though single readings can be large; an effect the other way counts as inactive or inconclusive.

Experiment [1] is described as follows: qHTS assay to identify small molecule agonists of the RXR signaling pathway - cell viability counter screen (AID 1159529). Further: nearly all actives have a fitted effect of over 50% in size. Further: potency means the concentration at half of the fitted maximal effect. Put shortly: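 In this parallel viability measure, GeneBLAzer RXR-alpha HEK 293T cells (2% charcoal-stripped FBS) were given a 5 hr preincubation, treated with compounds 16 hr at 37 C, and read by CellTiter-Glo luminescence.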
(In general: qHTS replaces the single test concentration by a dilution series.)

The nature of experiment [2]: qHTS assay to identify small molecule antagonists of the retinoid acid receptor (RAR) signaling pathway - cell viability counter screen (AID 1159551). Further: nearly all actives have a fitted effect of over 35% in size. Put shortly: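 Luminescent ATP quantitation (CellTiter-Glo) gave cell viability in C3RL4 cells exposed to test chemicals for 6 h at 37 C alongside 1 uM final retinol.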
Experiment [3] is described as follows: qHTS assay to identify small molecule antagonists of the retinoic acid receptor (RAR) signaling pathway (AID 1159552; further: nearly all actives have a fitted effect of over 50% in size; further: potency means the concentration at half of the fitted maximal effect). Put shortly: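 C3RL4 RARE-luc cells, overnight plating; retinol 1 uM final added right after compound; 6 hr 37 C; luciferase read at 30 min RT.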
The nature of experiment [4]: qHTS assay to identify small molecule agonists of the retinoic acid receptor (RAR) signaling pathway (AID 1159553). Further: potency means the concentration at half of the fitted maximal effect. The note with it: C3RL4 RARE luciferase reporter, agonist, 6 h; activation: at 73.3 µM (top of the series) unless noted. Put shortly:
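Luminescence from a RARE-driven luciferase reporter in C3RL4 cells served as the read-out, measured after 30 min with detection reagent at room temperature. Compounds in DMSO were applied for 6 hr at 37 C following overnight seeding.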

Experiment [5] is described as follows: qHTS assay to identify small molecule antagonists of the estrogen related receptor (ERR) signaling pathway from Tox21 library - cell viability counter screen (AID 1224834). Further: nearly all actives have a fitted effect of over 30% in size. Further: potency means the concentration at half of the fitted maximal effect. Put shortly: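 Fluorescence from CellTiter-Fluor gives the viability read-out, taken 30 min after reagent addition. Before that, ERR cells seeded 6 h earlier were incubated with compounds for 17.5 h at 37 C.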

For experiment [6], the target named is Luciferin 4-monooxygenase (Photinus pyralis) (UniProt P08659). Briefly: qHTS assay to identify small molecule inhibitors of firefly luciferase (AID 1224835). Further: nearly all actives have a fitted effect of over 25% in size. Further: potency means the concentration at half of the fitted maximal effect. In outline:
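Quantitative HTS format; KM concentrations of both substrates. Purified P. pyralis FLuc activity quantified from luminescence images.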

Experiment [7] deals with Nuclear receptor subfamily 1 group I member 3 (Homo sapiens) (UniProt Q14994). Kind of experiment: qHTS assay to identify small molecule antagonists of the constitutive androstane receptor (CAR) signaling pathway (AID 1224838).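 Further: HepG2 cells stably expressing hCAR with CYP2B6 luciferase reporter stimulated by CITCO; nearly all actives have a fitted effect of over 40% in size.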 Further: potency means the concentration at half of the fitted maximal effect. In outline: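 HepG2-CYP2B6-hCAR cells; 4 h pre-incubation; cpd (15 conc) + CITCO 50 nM final; 24 h, 37 C/5% CO2; ONE-Glo, luminescence.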
Chain of Nuclear receptor subfamily 1 group I member 3 (Homo sapiens) (Q14994 whole entry, looked up): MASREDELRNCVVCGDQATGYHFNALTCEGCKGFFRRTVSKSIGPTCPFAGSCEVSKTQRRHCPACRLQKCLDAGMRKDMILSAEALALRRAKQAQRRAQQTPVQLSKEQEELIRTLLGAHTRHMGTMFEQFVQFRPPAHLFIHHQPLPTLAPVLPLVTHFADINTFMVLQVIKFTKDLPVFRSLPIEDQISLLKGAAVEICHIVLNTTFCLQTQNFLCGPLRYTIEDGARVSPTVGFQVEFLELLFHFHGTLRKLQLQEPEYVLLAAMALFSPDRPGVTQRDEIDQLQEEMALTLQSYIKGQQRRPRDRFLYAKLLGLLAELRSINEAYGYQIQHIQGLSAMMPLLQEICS
Experiment [8] in a line: qHTS assay to identify small molecule antagonists of the estrogen related receptor signaling pathway with the pleiotropic PPARgamma coactivator (PGC) from Tox21 10K library - cell viability counter screen (AID 1224840; active means well fitted cell-killing curve with a large enough effect in the repeat runs, not every such curve was filed as active; further: nearly all actives have a fitted effect of over 40% in size; further: potency means the concentration at half of the fitted maximal effect). In outline: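 PGC/ERR cells, 2,000/well; 6 h pre-incubation 37 C/5% CO2; cpd in DMSO via pin tool; 17.5 h 37 C; CellTiter-Fluor, 30 min; fluorescence.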

Experiment [9] is described as follows: qHTS assay to identify small molecule antagonists of the estrogen related receptor signaling pathway with the pleiotropic PPARgamma coactivator (PGC) from Tox21 10K library (AID 1224841; call rule not given here; further: actives are mostly falling curves and most rising ones were filed inactive; nearly all actives have a fitted effect of over 50% in size; further: potency means the concentration at half of the fitted maximal effect). Put shortly: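 PGC/ERR cell line, 2,000 cells/well; 6 h pre-incubation 37 C/5% CO2; compounds (DMSO) pinned in; 18 h, 37 C; One-Glo, 30 min RT; luminescence.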
A short description of experiment [10]: qHTS assay to identify small molecule agonists of the estrogen related receptor signaling pathway with the pleiotropic PPARgamma coactivator (PGC) from Tox21 10K library (AID 1224842). Further: nearly all actives have a fitted effect of over 15% in size. Put shortly:
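PGC/ERR reporter cells (NTP line) were seeded 2,000 per well, rested 6 h at 37 C/5% CO2, then pin-dosed with compounds in DMSO for 18 h at 37 C; luciferase read by One-Glo luminescence after 30 min at room temperature.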

For experiment [11], the target named is Thyrotropin receptor (Homo sapiens) (UniProt P16473). Kind of experiment: qHTS assay to identify small molecule agonists of the thyroid stimulating hormone receptor (TSHR) signaling pathway (AID 1224843; calls by dose curve; further: nearly all actives have a fitted effect of over 45% in size). Put shortly:
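TSHR-expressing HEK293 cells (800 per well) were exposed to compounds for 30 min at room temperature. cAMP was then detected by HTRF competition with cAMP-d2 and anti-cAMP cryptate, read after 1 h at room temperature. Fifteen concentrations, triplicate.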

A short description of experiment [12]: qHTS assay to identify small molecule agonists of the constitutive androstane receptor (CAR) signaling pathway - cell viability counter screen (AID 1224836). Further: nearly all actives have a fitted effect of over 45% in size. In outline: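 Using CellTiter-Fluor, viability of HepG2 cells harbouring hCAR and CYP2B6-2.2kb was measured following 23 h incubation with a 15-concentration compound series plus PK11195 (0.75 uM final).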

Experiment [13] can be described thus: qHTS assay to identify small molecule antagonists of the constitutive androstane receptor (CAR) signaling pathway - cell viability counter screen (AID 1224837). Further: nearly all actives have a fitted effect of over 45% in size. Put shortly: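 HepG2-CYP2B6-hCAR cells, 2500/well, 4 hr pre-incubation; compound titration, 15 conc.; CITCO 50 nM final; 23 hr, 37 C/5% CO2; CellTiter-Fluor, fluorescence intensity.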
Experiment [14] has as its target Nuclear receptor subfamily 1 group I member 3 (Homo sapiens) (UniProt Q14994). Kind of experiment: qHTS assay to identify small molecule agonists of the constitutive androstane receptor (CAR) signaling pathway (AID 1224839).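 Further: HepG2 cells stably carrying human CAR and a CYP2B6 luciferase reporter; nearly all actives have a fitted effect of over 15% in size.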 Put shortly: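 Double-stable HepG2 cells (hCAR, CYP2B6-2.2kb) seeded 4 h before compound addition. Exposure 24 h with 0.75 uM PK11195 final. Luciferase detected by ONE-Glo.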

Experiment [15] in a line: qHTS assay to identify small molecule antagonists of the estrogen related receptor (ERR) signaling pathway - cell viability counter screen (AID 1224818). In outline:
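Multiplexed counter screen to separate cytotoxic compounds from true ERR modulators. ERR cells received DMSO-dissolved compounds after a 6 h pre-incubation, were exposed 17.5 h at 37 C, then assayed with CellTiter-Fluor fluorescence.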

Experiment [16] in a line: qHTS assay to identify small molecule antagonists of the estrogen related receptor signaling pathway with the pleiotropic PPARgamma coactivator (PGC) cell viability counter screen (AID 1224822). Put shortly: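 Cells: PGC/ERR, 2,000/well, 1536-well format. Pre-incubation 6 h, 37 C/5% CO2. Compound exposure 17.5 h, 37 C. Detection: CellTiter-Fluor, 30 min, fluorescence.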

Experiment [17] in a line: qHTS assay to identify small molecule agonists of the estrogen related receptor (ERR) signaling pathway (AID 1224820). In outline:
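Quantitative HTS of the LOPAC library used NTP ERR reporter cells treated 18 h at 37 C. Signal is luminescence after One-Glo addition and a 30 min room-temperature incubation.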

Experiment [18] relates to estrogen-related receptor alpha (ERRalpha) with PGC-1alpha coactivator, human. Kind of experiment: qHTS assay to identify small molecule antagonists of the estrogen related receptor signaling pathway with the pleiotropic PPARgamma coactivator (PGC) (AID 1224821; calls by dose curve;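 further: lower luminescence signal means antagonism of PGC/ERR signalling; nearly all actives have a fitted effect of over 50% in size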). Put shortly:
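Quantitative HTS for antagonism: PGC/ERR cells received compounds after 6 h attachment and were incubated 18 h at 37 C, with luminescence (One-Glo) as the endpoint.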

Experiment [19] is described as follows: qHTS assay to identify small molecule agonists of the estrogen related receptor signaling pathway with the pleiotropic PPARgamma coactivator (PGC) (AID 1224823). Put shortly: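 Cell-based luciferase assay in the NTP-supplied PGC/ERR line, 2,000 cells/well; 18 h compound exposure at 37 C, luminescence after One-Glo.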

Chain of Luciferin 4-monooxygenase (Photinus pyralis) (P08659 whole entry, looked up): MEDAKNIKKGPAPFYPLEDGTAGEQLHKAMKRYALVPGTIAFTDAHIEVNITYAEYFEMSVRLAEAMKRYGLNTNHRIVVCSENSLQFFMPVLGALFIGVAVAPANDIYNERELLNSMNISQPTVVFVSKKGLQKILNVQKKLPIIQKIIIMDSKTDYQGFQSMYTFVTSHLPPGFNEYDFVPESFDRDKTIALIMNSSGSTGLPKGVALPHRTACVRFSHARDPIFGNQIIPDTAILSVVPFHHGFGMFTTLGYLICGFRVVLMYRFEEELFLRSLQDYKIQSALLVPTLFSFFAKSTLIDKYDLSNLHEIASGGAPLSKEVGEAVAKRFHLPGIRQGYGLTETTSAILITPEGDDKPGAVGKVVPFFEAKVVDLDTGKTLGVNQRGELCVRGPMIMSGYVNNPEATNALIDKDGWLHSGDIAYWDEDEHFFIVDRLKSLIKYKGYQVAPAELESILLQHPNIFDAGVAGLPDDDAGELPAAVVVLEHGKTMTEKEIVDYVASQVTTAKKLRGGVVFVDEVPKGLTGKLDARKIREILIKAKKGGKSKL
Chain of Thyrotropin receptor (Homo sapiens) (P16473 whole entry, looked up): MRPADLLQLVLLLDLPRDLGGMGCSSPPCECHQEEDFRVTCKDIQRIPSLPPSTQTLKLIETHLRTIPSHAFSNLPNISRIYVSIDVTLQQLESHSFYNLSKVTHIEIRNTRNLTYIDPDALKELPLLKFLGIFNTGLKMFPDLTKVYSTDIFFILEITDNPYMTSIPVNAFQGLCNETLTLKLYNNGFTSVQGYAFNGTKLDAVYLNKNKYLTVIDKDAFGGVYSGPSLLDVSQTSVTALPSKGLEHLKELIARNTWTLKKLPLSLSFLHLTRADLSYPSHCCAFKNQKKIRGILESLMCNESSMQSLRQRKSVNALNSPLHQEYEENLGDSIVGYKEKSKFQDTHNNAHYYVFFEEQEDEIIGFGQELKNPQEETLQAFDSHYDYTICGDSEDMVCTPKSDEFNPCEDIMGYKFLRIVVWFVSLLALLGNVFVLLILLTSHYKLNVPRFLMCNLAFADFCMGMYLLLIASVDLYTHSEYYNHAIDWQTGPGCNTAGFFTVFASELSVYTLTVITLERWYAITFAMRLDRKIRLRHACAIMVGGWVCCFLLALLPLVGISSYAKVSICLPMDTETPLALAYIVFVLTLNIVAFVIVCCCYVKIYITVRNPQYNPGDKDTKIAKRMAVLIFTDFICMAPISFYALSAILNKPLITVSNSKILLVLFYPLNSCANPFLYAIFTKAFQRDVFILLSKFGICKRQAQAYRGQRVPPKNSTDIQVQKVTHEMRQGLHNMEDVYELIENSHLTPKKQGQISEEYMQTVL

As to `Cc1ccc([N+](=O)[O-])c(C)c1`, the Potency in experiment [1] is 24.6 µM (active) and inactive; in experiment [3], 6.11 µM (active) and inactive; in experiment [5] it was 17.2 µM (active) and inactive; in experiment [6], 31.7 µM (active) and inactive; in [7], 8.63 µM (active) and inactive; in experiment [8], 21.7 µM (active) and inactive. Moreover, the Potency in experiment [9] is 61.1 µM (active) and inactive. Besides, the Potency entry in [2], in experiment [4], in [10] and in experiment [11] was “inactive” throughout.
For `CC(=O)[C@@]1(O)CC[C@H]2[C@@H]3C[C@H](C)C4=CC(=O)C=C[C@]4(C)[C@@]3(F)[C@@H](O)C[C@@]21C`, the Potency entry in [1], in [2], in [3], in [4], in experiment [5] and in experiment [6] was “inactive” throughout. Also, the Potency entry in [12], in experiment [13], in experiment [7], in experiment [14], in experiment [8] and in [9] was “inactive” each time. Also, in [10], the Potency entry was “inactive”.
`CN(C)/N=N/c1nc[nH]c1C(N)=O`: the Potency result in experiment [1], in experiment [2], in experiment [3], in [4], in [5] and in [6] was “inactive” throughout. Moreover, the Potency entry in [12], in [8], in experiment [9] and in experiment [10] was “inactive” each time.
`Cc1ccc(C)c(O)c1`: the Potency result in [1], in experiment [2], in experiment [3], in experiment [4], in experiment [5] and in [6] was “inactive” in each case. The Potency entry in experiment [12], in [13], in [7], in [8] and in experiment [11] was “inactive” in each case.
In the case of `CCc1cccc2c3c([nH]c12)C(CC)(CC(=O)O)OCC3` (stereo not drawn), the Potency result in [1], in [2], in [3], in experiment [4], in experiment [5] and in experiment [6] was “inactive” throughout. Besides, the Potency result in experiment [12], in [7], in experiment [14], in experiment [8] and in experiment [11] was “inactive” each time. In addition, the outcome in experiment [15] and in experiment [16] was inactive.
For `C/C=C/C(=O)N(CC)c1ccccc1C`, the Potency result in [1], in [2], in experiment [3], in experiment [4], in experiment [5] and in experiment [6] was “inactive” throughout. Also, the Potency result in [12], in [13], in experiment [7], in experiment [8], in [9] and in experiment [10] was “inactive” in each case.
For `NCCS(=O)(=O)O`, the Potency result in experiment [1], in experiment [2], in experiment [3], in experiment [5], in experiment [12] and in [13] was “inactive” in each case. The Potency entry in [7] and in experiment [8] was “inactive” throughout. Moreover, the Potency was 28.4 µM (active) and inactive in [4]; 41.5 µM (active) and inactive in [6]. Besides, the outcome in [15] and in experiment [16] was inactive.
As for `CCCCCCOCCOCCO`, the Potency entry in experiment [1], in [2], in experiment [3], in experiment [4], in [5] and in [12] was “inactive” each time. The Potency entry in experiment [13], in experiment [8] and in [11] was “inactive” throughout.
Turning to `Nc1cc([N+](=O)[O-])ccc1C(=O)O`, the Potency result in experiment [1], in experiment [2], in [3], in experiment [4], in experiment [12] and in experiment [13] was “inactive” each time. For the same molecule, the Potency entry in experiment [7] and in experiment [8] was “inactive” in each case. In addition, the Potency in experiment [6] is 64.6 µM (active) and 35.6 µM (active).
In the case of `CC1(C)NC(=O)N(c2ccc([N+](=O)[O-])c(C(F)(F)F)c2)C1=O`, the Potency result in [1], in [2], in [3], in experiment [4], in experiment [5] and in experiment [6] was “inactive” throughout. Moreover, the Potency result in experiment [12], in [13], in experiment [7], in experiment [14], in experiment [8] and in experiment [9] was “inactive” each time. Further, the Potency entry in experiment [10] and in experiment [11] was “inactive” throughout. For the same molecule, the molecule was called inactive in [15], in experiment [17], in [18], in experiment [16] and in experiment [19].
On to `CCC(Cc1c(I)cc(I)c(N)c1I)C(=O)O` (stereo not drawn), for which the Potency result in [1], in experiment [2], in experiment [3], in [4], in experiment [5] and in experiment [6] was “inactive” each time. Besides, the Potency result in experiment [12], in [13], in [7], in [8] and in experiment [11] was “inactive” each time.
As to `CC(=O)Oc1c(C)c(C)c2c(c1C)CC[C@@](C)(CCC[C@H](C)CCC[C@H](C)CCCC(C)C)O2`, the Potency result in experiment [1], in experiment [2], in [3], in experiment [4], in experiment [5] and in experiment [6] was “inactive” each time. Also, the Potency entry in experiment [12], in experiment [13], in experiment [7], in experiment [8], in experiment [9] and in experiment [10] was “inactive” each time.
In the case of `Cc1ccc(S(=O)(=O)O)cc1C`, the Potency result in experiment [1], in [2], in [3], in [4], in experiment [5] and in [6] was “inactive” throughout. In addition, the Potency result in experiment [12], in experiment [7], in experiment [14] and in experiment [8] was “inactive” in each case.
Turning to `ClC/C=C/CCl`, the Potency entry in experiment [1], in experiment [2], in experiment [3], in experiment [4], in [5] and in experiment [6] was “inactive” throughout. In addition, the Potency result in experiment [12], in [7], in experiment [14], in [8], in experiment [9] and in experiment [10] was “inactive” each time. For the same molecule, the Potency result in [11] is “inactive”.
Regarding `CN1CCOCC1`, the Potency result in [1], in experiment [2], in [3], in [4], in experiment [5] and in experiment [12] was “inactive” throughout. The Potency result in experiment [13], in experiment [7], in experiment [14], in [8], in experiment [9] and in experiment [10] was “inactive” in each case.
As for `C=CCCCCCCCCCC`, the Potency result in [1], in experiment [2], in experiment [3], in [4], in [5] and in experiment [6] was “inactive” throughout. Besides, the Potency entry in experiment [12], in experiment [13], in experiment [7], in [14] and in experiment [8] was “inactive” in each case.
